Source: PubChem BioAssay (NCI)
Values joined by “and” are separate entries in the source; they are usually repeats but may differ in a detail not shown here. Equal values may be shown once. The panel holds about 83,000 compounds, 20% with a hit somewhere; the sample as a whole holds those more often.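 Growth was measured after 48 h exposure to one concentration of compound in 96-well plates. Values under 10 count as active.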 Active and inactive are the calls of the source.

Tests used:
Assay in all cases: NCI-60 one-dose screen, 48 h (100 = growth as untreated, 0 = no growth, -100 = all killed)
Details in all cases: 10 µM unless noted
SK-MEL-2 melanoma = tested on: SK-MEL-2 melanoma
EKVX NSCLC = tested on: EKVX NSCLC
SN12C renal = tested on: SN12C renal
UO-31 renal = tested on: UO-31 renal
TK-10 renal = tested on: TK-10 renal
ACHN renal = tested on: ACHN renal
A498 renal = tested on: A498 renal
CCRF-CEM leukemia = tested on: CCRF-CEM leukemia
MOLT-4 leukemia = tested on: MOLT-4 leukemia
SR leukemia = tested on: SR leukemia
RPMI-8226 leukemia = tested on: RPMI-8226 leukemia
OVCAR-8 ovarian = tested on: OVCAR-8 ovarian
OVCAR-5 ovarian = tested on: OVCAR-5 ovarian
OVCAR-4 ovarian = tested on: OVCAR-4 ovarian
SK-OV-3 ovarian = tested on: SK-OV-3 ovarian
IGROV1 ovarian = tested on: IGROV1 ovarian
OVCAR-3 ovarian = tested on: OVCAR-3 ovarian
HS 578T breast = tested on: HS 578T breast
NCI/ADR-RES ovarian = tested on: NCI/ADR-RES ovarian
CAKI-1 renal = tested on: CAKI-1 renal

Row | SMILES | growth (SK-MEL-2 melanoma) | growth (EKVX NSCLC) | growth (SN12C renal) | growth (UO-31 renal) | growth (TK-10 renal) | growth (ACHN renal) | growth (A498 renal) | growth (CCRF-CEM leukemia) | growth (MOLT-4 leukemia) | growth (SR leukemia) | growth (RPMI-8226 leukemia) | growth (OVCAR-8 ovarian) | growth (OVCAR-5 ovarian) | growth (OVCAR-4 ovarian) | growth (SK-OV-3 ovarian) | growth (IGROV1 ovarian) | growth (OVCAR-3 ovarian) | growth (HS 578T breast) | growth (NCI/ADR-RES ovarian) | growth (CAKI-1 renal)
1 | S=C1SCN(Cc2ccccc2)CN1Cc1ccccc1 | 85% (inactive) | 98.5% (inactive) | 90.5% (inactive) | 26.7% (inactive) | 75.2% (inactive) | 84.5% (inactive) | 74.4% (inactive) | 40.4% (inactive) | 70.6% (inactive) | 52.9% (inactive) | 17% (inactive) | 93.3% (inactive) | 93.2% (inactive) | 86.4% (inactive) | 103% (inactive) | 34.5% (inactive) | 32.4% (inactive) | 90.4% (inactive) | 73.6% (inactive) | 
2 | COc1ccc2nc(Cl)cc(C)c2c1 | 99.6% (inactive) | 80.4% (inactive) and 97.6% (inactive) | 107% (inactive) and 103% (inactive) | 84.9% (inactive) and 107% (inactive) | 73.7% (inactive) and 78.9% (inactive) | 105% (inactive) and 118% (inactive) | 86% (inactive) and 83.4% (inactive) | 100% (inactive) and 88.9% (inactive) | 100% (inactive) and 76.5% (inactive) | 88.2% (inactive) and 82.3% (inactive) | 95.6% (inactive) and 109% (inactive) | 101% (inactive) and 47.4% (inactive) | 93.7% (inactive) and 93.4% (inactive) | 99.2% (inactive) and 91.8% (inactive) | 107% (inactive) and 124% (inactive) | 108% (inactive) and 132% (inactive) | 119% (inactive) | 113% (inactive) | 98.9% (inactive) and 102% (inactive) | 
3 | O=[N+]([O-])c1ccc(-n2[nH]nnc2=S)cc1 | 109% (inactive) | 101% (inactive) | 94% (inactive) | 80.5% (inactive) | 116% (inactive) | 102% (inactive) | 95.1% (inactive) | 106% (inactive) |  | 92.1% (inactive) | 102% (inactive) | 107% (inactive) | 102% (inactive) | 92% (inactive) | 103% (inactive) | 91.3% (inactive) | 110% (inactive) | 104% (inactive) | 106% (inactive) | 95.6% (inactive)
4 | Cn1cc(-c2cc3c(Nc4ccc(CC(=O)Nc5cc(C(C)(C)C)on5)cc4)ncnc3[nH]2)cn1 | -60.5% (active) and -81% (active) | 6.89% (active) and 10.1% (inactive) | -10.9% (active) and -7.98% (active) | -11.4% (active) and 9.42% (active) | 0.328% (active) and -17.2% (active) | -6.75% (active) and 6.73% (active) | -60.1% (active) | 14.3% (inactive) and 5.35% (active) | 9.74% (active) and 5.37% (active) | 2.58% (active) | -2.19% (active) and -22.3% (active) | 4.54% (active) and 2.06% (active) | -8.65% (active) and 5.67% (active) | -12.1% (active) and 5.44% (active) | -5.62% (active) and -14.8% (active) | -12.2% (active) and 2.63% (active) | -15.1% (active) and -6.62% (active) | -22.4% (active) and -15.2% (active) |  | 
5 | Cc1cc(N=Nc2ccc(C)c(N=Nc3cc(C)c(N)cc3N)c2)c(N)cc1N | 107% (inactive) | 67.1% (inactive) and 72.3% (inactive) | 95.6% (inactive) and 85.7% (inactive) | 63.9% (inactive) and 51.5% (inactive) | 93.7% (inactive) and 92.3% (inactive) | 84.4% (inactive) and 81.8% (inactive) | 93.8% (inactive) and 85.9% (inactive) | 84.5% (inactive) and 61.3% (inactive) | 64.4% (inactive) and 61.8% (inactive) | 97.9% (inactive) and 35.1% (inactive) | 43.6% (inactive) and 88.2% (inactive) | 98.9% (inactive) and 102% (inactive) | 92.5% (inactive) and 86.8% (inactive) | 86.6% (inactive) and 75.5% (inactive) | 91% (inactive) and 95.2% (inactive) | 36.8% (inactive) and 53.5% (inactive) | 89.3% (inactive) and 63.1% (inactive) | 89.4% (inactive) and 88.8% (inactive) | 92.4% (inactive) and 84% (inactive) | 
6 | O=Nc1ccc(O)cc1 | 96.7% (inactive) and 109% (inactive) | 91.6% (inactive) and 105% (inactive) | 96.1% (inactive) and 97.3% (inactive) | 90.7% (inactive) and 62.9% (inactive) | 107% (inactive) and 105% (inactive) | 81.3% (inactive) and 75% (inactive) | 122% (inactive) and 130% (inactive) | 75.4% (inactive) and 56.1% (inactive) |  | 79.4% (inactive) and 74.3% (inactive) | 97.6% (inactive) and 103% (inactive) | 106% (inactive) and 92.4% (inactive) | 105% (inactive) and 98.9% (inactive) |  | 108% (inactive) and 107% (inactive) | 91.7% (inactive) and 82% (inactive) | 89.2% (inactive) and 97.7% (inactive) | 104% (inactive) and 96.6% (inactive) | 89.3% (inactive) and 84.6% (inactive) | 97.9% (inactive)
7 | O=S(=O)(Nc1ccccc1)C1CCCCC1 | 103% (inactive) | 104% (inactive) and 97.2% (inactive) | 94.9% (inactive) and 120% (inactive) | 77.2% (inactive) and 88.3% (inactive) | 103% (inactive) and 102% (inactive) | 110% (inactive) and 103% (inactive) | 104% (inactive) and 95.9% (inactive) | 105% (inactive) | 83% (inactive) and 92.4% (inactive) | 92.1% (inactive) and 90.5% (inactive) | 93.9% (inactive) and 106% (inactive) | 110% (inactive) and 108% (inactive) | 107% (inactive) and 104% (inactive) | 108% (inactive) and 117% (inactive) | 107% (inactive) and 103% (inactive) |  | 111% (inactive) and 104% (inactive) | 123% (inactive) and 108% (inactive) | 112% (inactive) and 105% (inactive) | 
8 | CN(C)CCC(=O)c1ccc(Cl)cc1 | 115% (inactive) and 118% (inactive) | 115% (inactive) and 124% (inactive) | 97.9% (inactive) and 102% (inactive) | 87.3% (inactive) and 95.4% (inactive) | 105% (inactive) and 119% (inactive) | 114% (inactive) and 105% (inactive) | 121% (inactive) and 114% (inactive) | 93.2% (inactive) and 73.9% (inactive) | 94.7% (inactive) and 93.5% (inactive) | 110% (inactive) | 75.4% (inactive) and 58% (inactive) | 110% (inactive) and 105% (inactive) | 117% (inactive) and 113% (inactive) | 105% (inactive) and 118% (inactive) | 108% (inactive) | 100% (inactive) and 116% (inactive) | 115% (inactive) and 113% (inactive) | 112% (inactive) | 114% (inactive) and 104% (inactive) | 
9 | O=CC(O)C(O)C(O)CO (configuration not stated) | -27.3% (active) | 114% (inactive) | 95.5% (inactive) and 109% (inactive) | 90.7% (inactive) and 78.5% (inactive) | 125% (inactive) and 107% (inactive) | 98.7% (inactive) and 98.1% (inactive) | 94.8% (inactive) and 109% (inactive) | 79.8% (inactive) and 98% (inactive) | 122% (inactive) and 87.4% (inactive) | 109% (inactive) and 89.6% (inactive) | 81.9% (inactive) and 122% (inactive) | 110% (inactive) and 106% (inactive) | 57.6% (inactive) and 97.7% (inactive) | 101% (inactive) and 114% (inactive) | 116% (inactive) and 101% (inactive) |  | 106% (inactive) | 98.4% (inactive) and 106% (inactive) | -41.1% (active) and 106% (inactive) | 
